Measured values published in PubChem BioAssay AID652017 (The Scripps Research Institute Molecular Screening Center, 2013).
About 3,800 (1%) of roughly 370,000 compounds were called active. No stated cut-off is given here; in the data, active means activation above about 7.8%; inactive means the rest. The list comes from a sample in which actives are over-represented; it also holds similar structures and randomly drawn compounds.

assay: SMARCA2 (BRM) function activators, primary screen, cell-based, luminescence, high throughput (AID 652017); settings: MG213 cells, MMTV-luciferase reporter, dexamethasone, overnight; at 9.1 µM; stronger effect = higher value;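 further: 0% = vehicle wells and 100% = reference activator wells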

activation, inactive:
COc1ccc(NC(=O)Cn2ncn3c(cc4ccccc43)c2=O)c(OC)c1OC 1.32%
Cc1ccccc1NC(=O)C1CCN(c2ncccn2)CC1 -1.72%
Cc1cccc(C(=O)Nc2c(-c3ccc(F)cc3)nc3ncccn23)c1 -2.99%
C[C@@H](NC(=O)c1ccccc1OCC(=O)Nc1ccc(I)cc1)C(=O)N(C)Cc1ccccc1 -3.4%
CC(CCN1CCC(C(O)(c2ccccc2)c2ccccc2)CC1)Oc1ccc(Cl)cc1 (stereo not given) -5.29%
O=C(CNS(=O)(=O)c1ccccc1F)N1CCN(c2ccccn2)CC1 -3.89%
CC(C)COc1ccc(C(=O)NNC(=O)CCC(=O)c2cccs2)cc1 0.68%
O=C(CSc1nnc(-c2ccccn2)n1-c1ccc(Cl)cc1)Nc1ccccc1-c1ccccc1 -4.51%
COC(=O)C1=C(C)N(Cc2ccccc2C(F)(F)F)C(=NCC2CC2)NC1c1cccc(Cl)c1 (stereo not given) -1.87%
O=C(Nc1cccc(Cl)c1)c1cncn1-c1ccc(F)cc1 -2.14%
Cc1cccc(C)c1NC(=S)N(Cc1cccnc1)Cc1ccccc1Cl -5.44%
CC(CCN1CCC(C(O)(c2ccccc2)c2ccccc2)CC1)Oc1ccc(C(F)(F)F)cc1 (stereo not given) 0.64%
COc1ccc(-c2cc(C3CCN(c4ncccc4[N+](=O)[O-])CC3)[nH]n2)cc1 -2.21%
CCOc1ccc(NC(=S)N2CCC(N(C)CC3CCCO3)CC2)cc1 (stereo not given) 4.49%
Cc1ccc(S(=O)(=O)NCc2nc3ccccc3c(=O)n2N)cc1 -5.01%
COc1ccc(S(=O)(=O)N2CCOCC2)cc1NC(=O)Cc1coc2cc(C)ccc12 -0.89%
CC(=O)C1(C(=O)Nc2nccs2)CC(c2ccccc2C(F)(F)F)=NO1 (stereo not given) -1.46%
Cc1ccccc1NC(=O)c1cc(S(=O)(=O)N2CCOCC2)cs1 -0.28%
CCOC(=O)[C@]12CCCC=C1N(Cc1ccc(OC)cc1)C(=O)[C@@H]2CC(=O)N1CCOCC1 1.91%
CCOC(=O)CNc1nc2ccccc2n2c(C)nnc12 -1.96%
COc1ccccc1Cn1c(CO)nc2ccccc21 -2.13%

activation, active:
COc1ccc(OCCCC(=O)NCCc2ccccc2)cc1 17.9%
CC(C)(C)C(=O)CSc1nc2ccccc2o1 8.4%
CC(C)Cc1nnc(NC(=O)CCNC(=O)c2ccccc2Cl)s1 9.18%
Cc1nnc(NC(=O)Cn2c(=O)sc3ccccc32)s1 8.41%
